Unmarked numbers belong to inactive results. Records with an inconclusive call do not appear. Activity calls are given as the source filed them. Unless noted, calls come from the whole dose curve; as a rule, active = well fitted curve in the direction sought with a large enough effect in the repeat runs; inconclusive = weak or mixed curves; inactive = no such curve, though single readings can be large; an effect the other way counts as inactive or inconclusive.

Consider six compounds from PubChem BioAssay (Tox21).

Assay [1] can be described thus: qHTS assay to identify small molecule agonists of the hypoxia (HIF-1) signaling pathway - cell viability counter screen (AID 1224844; calls by dose curve; note: nearly all actives have a fitted effect of over 50% in size; note: potency is the fitted concentration of half-maximal effect). In outline:
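Cytotoxicity was measured in parallel with the HRE-driven beta-lactamase readout: after 17 hrs of compound exposure at 37C, HRE-bla ME-180 cells received CellTiter-Glo and luminescence was recorded 30 min later.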
A general note: In qHTS, concentration-response curves come from the screen itself.

Assay [2] can be described thus: qHTS assay to identify small molecule agonists of H2AX (AID 1224845; active = well fitted activation curve with a large enough effect in the signal ratio in the repeat runs, not every such curve was filed as active; the % refers to the signal ratio; note: % is set by controls: 0 for no effect and ±100 for the full control effect). The procedure, abridged:
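Wild-type CHO-K1 cells plated overnight, then exposed 3 hr at 37C to compounds at 15 concentrations (0.76% DMSO). Lysed, then HTRF anti-pH2AX(S139)-cryptate/anti-H2AX-d2 detection after 24 hr at room temperature; emissions 665 and 620 nm.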

Assay [3] in a line: qHTS assay to identify small molecule antagonists of the estrogen related receptor (ERR) signaling pathway from Tox21 library (AID 1224848). Note: potency is the fitted concentration of half-maximal effect; nearly all actives have a fitted effect of over 50% in size. In outline:
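First, 2,000 ERR cells per well were plated and held 6 h at 37 C/5% CO2. Next, compounds in DMSO were pinned in and left 18 h at 37 C. Finally, ONE-Glo was added and luminescence read after 30 min at room temperature.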

Assay [4] can be described thus: qHTS assay to identify small molecule agonists of the estrogen related receptor (ERR) signaling pathway from Tox21 library (AID 1224849; calls by dose curve; note: % is set by controls: 0 for no effect and ±100 for the full control effect; nearly all actives have a fitted effect of over 15% in size). The note with it: ERR reporter cell line, ONE-Glo luciferase, 18 h; at 92.4 µM (top of the series) unless noted. In outline: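 Cells carrying the ERR reporter were plated and allowed to settle for 6 h, exposed to library compounds for 18 h at 37 C, then lysed with ONE-Glo and luminescence measured.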

Assay [5] is described as follows: qHTS RealTime-Glo MT Cell Viability Assay in HepG2 cells - 24 hour (AID 1224867). Note: nearly all actives have a fitted effect of over 50% in size. Note: potency is the fitted concentration of half-maximal effect. The procedure, abridged: (§1)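 HepG2 cells were seeded at 600 cells/well together with NanoLuc luciferase and a cell-permeant prosubstrate, preincubated 5 h at 37 C/5% CO2, then pin-dosed with compounds in DMSO. Nonlytic luminescence from viable cells was read at each time point.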
A short description of assay [6]: A CellTox Green Cytotoxicity Assay to monitor cytotoxicity in HEK293 cells - 0 hour (AID 1224869). Note: % is set by controls: 0 for no effect and ±100 for the full control effect; nearly all actives have a fitted effect of over 50% in size. In outline:
(§2)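 Cells (HEK293, 600/well) and dye reagent are dispensed together. After 5 h at 37 C, 23 nL compound is pinned in. Plates stay at 37 C for 40 h with fluorescence read at 0h, 8h, 16h, 24h, 32h and 40h.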

The nature of assay [7]: qHTS RealTime-Glo MT Cell Viability Assay in HepG2 cells - 40 hour (AID 1224870). Note: nearly all actives have a fitted effect of over 50% in size. Note: potency is the fitted concentration of half-maximal effect. The procedure, abridged:
(§3)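 HepG2 cells mixed with RealTime-Glo MT reagents (NanoLuc plus cell-permeant prosubstrate) were seeded at 600 cells/well, incubated 5 h at 37 C/5% CO2, then pinned with compounds in DMSO; nonlytic luminescence tracked viability during 40 h treatment.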

Assay [8] is described as follows: A CellTox Green Cytotoxicity Assay to monitor cytotoxicity in HEK293 cells - 40 hour (AID 1224871). Note: nearly all actives have a fitted effect of over 45% in size. Note: potency is the fitted concentration of half-maximal effect. In outline:
as §2

A short description of assay [9]: qHTS RealTime-Glo MT Cell Viability Assay in HepG2 cells - 8 hour (AID 1224873). Note: nearly all actives have a fitted effect of over 55% in size. Note: potency is the fitted concentration of half-maximal effect. The procedure, abridged:
as §3

Assay [10] in a line: A CellTox Green Cytotoxicity Assay to monitor cytotoxicity in HEK293 cells - 24 hour (AID 1224875). For activity change: % is set by controls: 0 for no effect and ±100 for the full control effect. Note: nearly all actives have a fitted effect of over 45% in size. Note: potency is the fitted concentration of half-maximal effect. In outline:
as §2

Assay [11] in a line: qHTS RealTime-Glo MT Cell Viability Assay in HepG2 cells - 32 hour (AID 1224877). Note: nearly all actives have a fitted effect of over 55% in size. Note: potency is the fitted concentration of half-maximal effect. In outline: as §1
Assay [12] is described as follows: A CellTox Green Cytotoxicity Assay to monitor cytotoxicity in HepG2 cells - 24 hour (AID 1224878). For Cytotoxicity: % is set by controls: 0 for no effect and ±100 for the full control effect. Note: nearly all actives have a fitted effect of over 45% in size. Note: potency is the fitted concentration of half-maximal effect. The procedure, abridged:
(§4)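 Cells and non-lytic dye reagent are dispensed together (600 HepG2 cells/well) and incubated 5 h before DMSO compound transfer. Kinetic fluorescence is then recorded in the same wells during 40 h at 37 C.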

Assay [13] can be described thus: A CellTox Green Cytotoxicity Assay to monitor cytotoxicity in HepG2 cells - 40 hour (AID 1224879). Note: nearly all actives have a fitted effect of over 40% in size. Note: potency is the fitted concentration of half-maximal effect. The procedure, abridged:
as §4

Assay [14] can be described thus: qHTS RealTime-Glo MT Cell Viability Assay in HEK293 cells - 0 hour (AID 1224880). Note: nearly all actives have a fitted effect of over 45% in size. Note: potency is the fitted concentration of half-maximal effect. The procedure, abridged:
(§5)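 Real-time viability in HEK293: signal arises when living cells convert a prosubstrate for NanoLuc in the medium, so luminescence tracks viable cell number. Compound (23 nL, DMSO) added 5 h post-seeding; kinetic reads at 0–40 h, 37 C.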

The nature of assay [15]: qHTS assay to identify small molecule agonists of H2AX - cell viability counter screen (AID 1224847; calls by dose curve; note: nearly all actives have a fitted effect of over 30% in size; note: potency is the fitted concentration of half-maximal effect). In outline: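 CHO-K1 wt, 1000 cells/well, o/n 37C; cpds 15 conc, 3 h 37C, 0.76% DMSO; CellTiter-Glo, 30 min RT, luminescence.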
A short description of assay [16]: qHTS RealTime-Glo MT Cell Viability Assay in HEK293 cells - 32 hour (AID 1224868). Note: nearly all actives have a fitted effect of over 50% in size. Note: potency is the fitted concentration of half-maximal effect. The procedure, abridged:
(§6)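 HEK293 cells were seeded at 600 cells/well together with NanoLuc luciferase and cell-permeant prosubstrate, preincubated 5 h at 37 C/5% CO2, then given compound in DMSO by pintool. Luminescence from viable-cell prosubstrate reduction was read repeatedly over 40 h.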

A short description of assay [17]: qHTS RealTime-Glo MT Cell Viability Assay in HEK293 cells - 16 hour (AID 1224872). Note: nearly all actives have a fitted effect of over 50% in size. Note: potency is the fitted concentration of half-maximal effect. The procedure, abridged:
as §6

Assay [18] is described as follows: qHTS RealTime-Glo MT Cell Viability Assay in HEK293 cells - 40 hour (AID 1224874). For max response: % is set by controls: 0 for no effect and ±100 for the full control effect. Note: nearly all actives have a fitted effect of over 50% in size. Note: potency is the fitted concentration of half-maximal effect. The note with it: RealTime-Glo luminescence; max response: active compounds read low. In outline: as §5
Assay [19] can be described thus: A CellTox Green Cytotoxicity Assay to monitor cytotoxicity in HepG2 cells - 16 hour (AID 1224876). The procedure, abridged:
as §4

For `C#CCC1=C(C)C(OC(=O)C2C(C=C(C)C)C2(C)C)CC1=O` (stereo unspecified), the Potency entry in assay [1], in assay [2], in [5], in [6], in assay [7] and in [8] was “inactive” each time. Besides, the Potency entry in assay [9], in assay [10], in assay [11], in [12], in assay [13] and in assay [14] was “inactive” throughout. Moreover, in assay [3], the Potency is 48.2 µM (active). Also, in assay [4], the activity change, positive = activation is -46%.
On to `C=C(C)C(=O)[O][Sn]([CH2]CCC)([CH2]CCC)[CH2]CCC`, for which the Potency in assay [1] is 0.692 µM (active); in [15], 0.713 µM (active); in assay [5] it was 0.436 µM (active); in assay [16] it was 0.275 µM (active); in assay [7], 0.195 µM (active); in assay [8] it was 0.436 µM (active). Further, the Potency in [17] was 0.389 µM (active); in assay [9] it was 0.616 µM (active); in assay [18], 0.245 µM (active); in [10] it was 2.19 µM (active); in assay [19], 0.49 µM (active); in [11] it was 0.245 µM (active). The results for the Potency in assay [12] and in [13] were 0.616 µM (active) and 0.389 µM (active), respectively. For the same compound, in [4], the activity change, positive = activation is -73.3%. Moreover, the Potency result in assay [6] and in assay [14] was “inactive” in each case.
Consider `CC1(C)[C@H](/C=C2\CCSC2=O)[C@@H]1C(=O)OCc1coc(Cc2ccccc2)c1`, for which the Potency result in [1], in assay [2], in assay [5], in assay [6], in assay [7] and in [8] was “inactive” each time. Besides, the Potency result in assay [10], in assay [11], in [12], in assay [13] and in [14] was “inactive” each time.
As to `CN/C(=N\[N+](=O)[O-])NCc1cnc(Cl)s1`, the Potency entry in assay [1], in assay [2], in [15], in assay [5], in assay [16] and in assay [6] was “inactive” throughout. In addition, the Potency entry in assay [7], in assay [8], in assay [17], in [9], in assay [10] and in assay [11] was “inactive” throughout. In addition, the Potency entry in assay [12], in [13] and in assay [14] was “inactive” in each case. In addition, the max response in [18] was -7.42%.
Take `N#Cc1sc2c(=O)c3ccccc3c(=O)c=2sc1C#N`: the Potency was 4.9 µM (active) in [1]; 101 µM (active) in assay [15]; 11 µM (active) in assay [5]; 17.4 µM (active) in [16]; 11 µM (active) in assay [7]; 15.5 µM (active) in assay [8]. Further, the Potency is 11 µM (active) in assay [17]; 9.77 µM (active) in assay [9]; 17.4 µM (active) in [18]; 21.9 µM (active) in [10]; 17.4 µM (active) in assay [19]; 11 µM (active) in assay [11]. In addition, the values for the Potency in assay [12], in [13] and in [14] were 12.3 µM (active), 13.8 µM (active) and 7.76 µM (active), respectively. Besides, the activity change, positive = activation in assay [4] was -74.5%. In addition, in assay [6], the Potency entry is “inactive”.
Turning to `N#Cc1c[nH]cc1-c1cccc2c1OC(F)(F)O2`, the Potency entry in assay [1], in assay [2], in assay [5], in assay [6], in assay [7] and in assay [8] was “inactive” each time. Further, the Potency entry in [9], in assay [10], in assay [11], in [12] and in assay [14] was “inactive” in each case. Further, the Potency in assay [3] is 27.3 µM (active); in [16] it was 6.92 µM (active); in assay [18], 6.16 µM (active); in assay [13], 13.8 µM (active). The activity change, positive = activation in assay [4] was -48.5%.
